Inconclusive results are not listed. Entries that show only a call come without a potency. Calls of active or inactive are those of the source. Unless noted, the call rests on the fitted dose curve; in most records, active means well fitted curve in the direction sought with a large enough effect; inconclusive means small, poorly fitted or top-dose-only effect, or another doubt; inactive means no such curve, though single readings can be large; an effect the other way counts as inactive or inconclusive.
How the values were obtained:
[1] = qHTS Assay for Identification of Small Molecule Inducers of Hypoxia Response (AID 2120; active means well fitted curve in the direction sought with a large enough effect in the signal ratio, with a control signal flat, not every such curve was filed as active; the % refers to the signal ratio); conditions: hypoxia response reporter cells, beta-lactamase ratio readout; series mostly up to 104 µM
Procedure, shortened: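 Read-out: CCF4 FRET emission ratio 460nm/530nm (excitation 405nm), converted to %Activity, with AC50 fitted across a compound titration. ME-180 cells carried an HRE-driven beta-lactamase reporter; compound exposure 17 h, 37 degrees C.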

[2] = qHTS for differential inhibitors of proliferation of Plasmodium falciparum line Dd2 (AID 1882); conditions: Potency: Plasmodium falciparum Dd2 proliferation inhibition; series mostly up to 28.7 µM;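 further: compound exposure of 72 h on infected erythrocytes; nearly all actives have a fitted effect of over 65% in size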
Procedure, shortened: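 RBC culture, 0.3% parasitemia / 2.5% Hct final; cpd added by pin tool in DMSO; 72 h, 37 C, 5% CO2; lysis buffer + SYBR Green I, o/n RT dark; FI 485/535; norm. to artemisinin 0.29 uM and DMSO.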

[3] = qHTS for differential inhibitors of proliferation of Plasmodium falciparum line W2 (AID 1883); conditions: Potency: Plasmodium falciparum W2 proliferation inhibition; series mostly up to 28.7 µM;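 further: potency means the concentration at half of the fitted maximal effect; parasites grown with compound for 72 h before lysis and staining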
[4] = qHTS Assay for Modulators of Human Peripheral Myelin Protein 22 (PMP22) Expression/Activity (AID 1967; active means well fitted curve in the direction sought with a large enough effect in the signal ratio; the % refers to the signal ratio); conditions: Cell-based PMP22 reporter, dual-color luciferase ratio, mouse Pmp22 promoter in mouse Schwann cells; series mostly up to 115 µM
Procedure, shortened: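 Mouse MSC80 Schwann line, Pmp22 promoter–CBG68 reporter, EF-alpha–CBR internal control. 24h compound exposure, 37 °C/5% CO2, DMEM + 10% FBS. Readout: corrected green/red luminescence ratio, normalized to untreated cells; concentration-response curves fitted and classified.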

[5] = biological target: Ferritin light chain (Equus caballus) (UniProt P02791); assay: qHTS Validation Assay for Identification of Novel General Anesthetics (AID 2323); conditions: horse apoferritin, anesthetic-site fluorescent probe displacement; series mostly up to 76.9 µM
Ferritin light chain (Equus caballus), sequence (P02791 2-175 limits assumed): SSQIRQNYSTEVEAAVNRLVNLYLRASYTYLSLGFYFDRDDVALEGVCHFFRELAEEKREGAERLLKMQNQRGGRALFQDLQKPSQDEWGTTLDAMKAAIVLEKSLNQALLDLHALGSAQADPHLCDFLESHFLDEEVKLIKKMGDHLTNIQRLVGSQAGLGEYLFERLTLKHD
Procedure, shortened: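 10 uM horse-spleen apoferritin + 1-AMA (50% saturated, PBS); cpd pin-transferred, 10 min RT. Ex 380/Em 535 nm endpoint. Activity normalized between free 1-AMA and 1-AMA/apoferritin; 4-parameter Hill fit of concentration-response.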

[6] = qHTS for differential inhibitors of proliferation of Plasmodium falciparum line GB4 (AID 1816); conditions: Potency: Plasmodium falciparum GB4 proliferation inhibition; series mostly up to 28.7 µM;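 further: potency means the concentration at half of the fitted maximal effect; parasite growth measured after 72 h incubation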
[7] = qHTS for differential inhibitors of proliferation of Plasmodium falciparum line 3D7 (AID 1876); further: potency means the concentration at half of the fitted maximal effect; conditions: P. falciparum 3D7 proliferation inhibition; series mostly up to 28.7 µM
[8] = qHTS for differential inhibitors of proliferation of Plasmodium falciparum line HB3 (AID 1886); conditions: Potency: Plasmodium falciparum HB3 proliferation inhibition; series mostly up to 28.7 µM;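 further: parasites grown with compound for 72 h before SYBR Green readout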; further: potency means the concentration at half of the fitted maximal effect
[9] = qHTS for differential inhibitors of proliferation of Plasmodium falciparum line D10 (AID 1877); conditions: series mostly up to 28.7 µM;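 further: parasites grown with compound for 72 h before DNA staining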; further: potency means the concentration at half of the fitted maximal effect

For CCCCCl, the outcome [1] was “inactive”.
In the case of Clc1cc(I)cc(Cl)c1NC1=NCCN1, the Potency [2] is reported as “inactive”, the Potency [3] is reported as 14.1 µM (active) and the outcome [4] is reported as “inactive”. For the same compound, the outcome [5] was “inactive”.
In the case of O=CC=O, the outcome [1] is reported as “inactive”.
For Clc1ccccc1Cl, the outcome [1] was “inactive”.
In the case of O=C1CCO1, the outcome [1] is reported as “inactive”.
In the case of ClC(Cl)(Cl)Cl, the outcome [1] is reported as “inactive”.
With CCN(CCCl)Cc1ccccc1Br the Potency [6] was 12.6 µM (active), the Potency [7] was 10 µM (active) and the Potency [3] was 11.2 µM (active). The Potency [8] was 10 µM (active) and the outcome [4] was “inactive”.
With ClC=C(Cl)Cl the outcome [1] was “inactive”.
In the case of CC(C)Nc1ccc(Nc2ccccc2)cc1, the outcome [1] is reported as “inactive”.
With C[C@]12CCC(=O)C[C@@H]1CC[C@@H]1[C@@H]2CC[C@]2(C)[C@@H](O)CC[C@@H]12 the outcome [1] was “inactive”.
In the case of C[N+](C)(C)CC#CCOC(=O)Nc1cccc(Cl)c1, the Potency [7] is reported as 12.6 µM (active), the Potency [9] is reported as 11.2 µM (active) and the Potency [2] is reported as “inactive”. The Potency [3] was 12.6 µM (active), the outcome [4] was “inactive” and the outcome [5] was “inactive”.
With CC(N)c1cccc(Cl)c1Cl (stereo not drawn) the Potency [6] was 11.2 µM (active), the Potency [7] was “inactive” and the Potency [9] was “inactive”. For the same compound, the Potency [3] was 8.91 µM (active), the Potency [8] was “inactive” and the outcome [4] was “inactive”.
With O=[N+]([O-])c1ccccc1 the outcome [1] was “inactive”.
With CC(C)CCON=O the outcome [1] was “inactive”.
In the case of ClCC1CO1 (stereo not drawn), the outcome [1] is reported as “inactive”.
In the case of Oc1cc(Cl)c(Cl)cc1Cl, the outcome [1] is reported as “inactive”.

— PubChem BioAssay (NCATS)
